In PubChem BioAssay AID743279 (National Center for Advancing Translational Sciences (NCATS), 2014):
About 17,000 (4.7%) of roughly 360,000 compounds were called active. Inconclusive results (about 5%) are left out. This is one part of a sample in which actives are shown more often than they occur. Cut-off read from the data, not from the text of the source: active = activity change below about -50%; inconclusive = mostly about -30% to -49%; inactive = weaker than that.

Assay: qHTS for Inhibitors of Inflammasome Signaling: IL-1-beta AlphaLISA Primary Screen
Details: THP-1 LPS/ATP IL-1B secretion, 16 h; at 57.5 µM, hits give low values
In short: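 Secreted IL-1B measured by AlphaLISA bead assay after 16 h compound exposure of THP-1 cells; compounds (final up to 57.5 uM) added 1 h before LPS (250 ng/mL) and ATP (1.25 mM) stimulation; lower signal means less secretion.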
% is set by controls: 0 for no effect and ±100 for the full control effect.

Activity change, inactive:
O=C(CNC(=O)N1CC(=O)Nc2ccccc21)Nc1ccc(Br)cc1F 16.8%
COc1ccc(-c2[nH]ncc2/C=N/NC(=O)c2cc(Br)ccc2O)c(OC)c1 86.3%
O=C(OCc1ccccc1)N1CCC2CC1c1cc(N3CCN(S(=O)(=O)c4cc(Cl)cc(Cl)c4)CC3)ccc12 (configuration not stated) 21.9%
Cc1cc(C)c2cc(C#N)c(N3CCNCC3)nc2c1 -29.2%
CN(C)CCOC1c2ccccc2-c2ccccc21 -24.9%
O=C(CN1CCN(c2ccc(O)cc2)CC1)Nc1ccc(-c2ccccc2)cc1 12.4%
Cc1cc2nc(-c3ccc(F)cc3)c(Cc3ccsc3)n2c(C)c1Br 14%
CC1(c2cccc([N+](=O)[O-])c2)CC(C)(C)N(C(=O)c2ccccc2)c2ccccc21 (configuration not stated) -2.13%
Cc1cc(Br)cn2c(Cc3cccc(F)c3)c(-c3cccc(Br)c3)nc12 25.5%
Cn1cnnc1SCC(=O)Nc1ccc(N2CCOCC2)cc1 19.7%
O=C(N[C@@H](Cc1c[nH]c2ccccc12)C(=O)O)OCC1c2ccccc2-c2ccccc21 4.34%
CC(C)[C@H](NC(=O)c1ccccc1F)C(=O)Nc1cccc(S(=O)(=O)N2CCOCC2)c1 13.4%
Cc1ccc(OCC(=O)OC(C)CN(C)Cc2ccccc2)cc1 (configuration not stated) 11.3%
Cc1cc(NC(=O)CCC(=O)N(CC(=O)NC2CCCC2)c2ccc(F)cc2)no1 8.19%
COc1ccc(N2C(=O)c3ccccc3NC2c2ccc(OC)c(CN3CCOCC3)c2)cc1 (configuration not stated) -2.56%
O=C(NNC(=O)c1ccc(-c2ccccc2)cc1)Nc1ccccc1 -8.29%
Cc1cccc(N(CC(=O)N2CCCC2)S(C)(=O)=O)c1C 25%
O=S(=O)(Cc1ccc(Cl)cc1Cl)c1ccc(Cl)cc1 -1.43%
Cc1cccc(CC2(O)C(=O)Nc3ccccc32)n1 (configuration not stated) 12.5%
Cc1cc(NC(=O)CSc2nccn2-c2ccc([N+](=O)[O-])cc2)no1 45.3%
COc1ccc(CCNC(=O)CN2C(=O)COc3ccc(S(=O)(=O)N4CCCC4)cc32)cc1OC -11.4%
COC(=O)CC(CC(=O)OC)n1cccc1 4.98%
c1ccc(Cc2c(-c3ccco3)nc3c4ccccc4ccn23)cc1 -21.7%
O=S(=O)(NCCCN1CCOCC1)c1ccc(F)c(Cl)c1 -0.644%
NCCCCC(C(=O)O)N(C(=O)OCc1ccccc1)C(=O)OCc1ccccc1 (configuration not stated) -16.2%
O=C(COc1ccc(F)cc1)N(CC1=CCS(=O)(=O)C1)c1ccccc1 0.865%
OC[C@@H]1CN(Cc2ccc(F)cc2)C[C@H](n2cnc3c(NC4CCCC4)ncnc32)O1 0%
O=C(NCCN1CCOCC1)C1CCN(S(=O)(=O)c2ccccc2)CC1 0.358%
O=C(NCc1cccc(CNC(=O)Nc2cccc(O)c2)c1)Nc1cccc(O)c1 -13%
O=C(NCC(O)c1ccc([N+](=O)[O-])cc1)C1CCCCC1 (configuration not stated) -13.9%
Nc1ccc(C(=O)Nc2ccccc2N)cc1 -21%
CCCCCc1c(-c2cccc(Br)c2)ncn1CCc1ccccc1OC -27.9%
Nc1ccccc1-c1nc2ccncc2[nH]1 -6.01%
Cc1ccn(CC(=O)NC2CCCN(Cc3ccccc3F)C2)n1 (configuration not stated) -22.3%
CCOn1c(=O)c(=O)n(O)c2ccccc21 33.6%
N#C/C(=C\C1=C(N2CCOCC2)C(=C\c2ccccc2)/CC1)C(=O)Nc1ccccc1F 5.35%
CCCCCc1ccc(-c2ccc(C(=O)O)cc2)nc1 46.9%
CCN(CCCNC(=O)CCn1c(=O)[nH]c2ccsc2c1=O)c1ccccc1 -7.98%
CCOc1ccc(S(=O)(=O)N2CCC(C(=O)NCc3ccccn3)CC2)cc1Cl -5.47%
Cc1ccc(S(=O)(=O)NCC(=O)N(CC(=O)NC(C)(C)C)Cc2cccs2)cc1 14.4%
Cc1ccsc1CNn1cnnc1SCc1ccccc1F -6.1%
Cc1ccc2c(c1)c1ncnc(N3CCc4ccccc4C3)c1n2C -19.9%
CC(=O)NC(c1ccccc1)c1nc(-c2ccccc2C)cs1 (configuration not stated) 0.953%
CC1CCCCC12NC(=O)N(CC(=O)OCC(=O)NCc1ccc(F)cc1)C2=O (configuration not stated) 28%
CCOc1ccc2[nH]c(C(=O)N/N=C/c3cccc(OC)c3OC)cc2c1 0%
CCc1ccccc1NC1c2ccccc2C(=O)N1c1cccnc1 (configuration not stated) 0%
O=C(Nc1cccc2ccccc12)c1[nH]c(-c2ccccc2)c2c1C(=O)N(C1CC1)C2=O -16.9%
CC1CCN(C(=S)c2ccc(-c3ccc(Cl)cc3Cl)o2)CC1 -11.9%
O=c1[nH][nH]c2c1[C@H](c1ccc(Cl)cc1)O[C@H](CCc1ccccc1)C2 -5.73%
CCCc1c(-c2ccccc2F)ncn1Cc1ccccc1OC -24.5%
COCCCNC(=O)c1cccc2c(-c3ccc(O)c(OC)c3)coc12 2.52%
O=C(Nc1ccc(NC(=O)c2ccc3c(c2)OCO3)cc1)c1cccc(Cl)c1 9.41%
O=C(NCc1cccc(C(F)(F)F)c1)c1cccc(S(=O)(=O)N2CCN(Cc3ccccc3)CC2)c1 0%
O=C(NCc1ccc(Cl)c(Cl)c1)c1cccnc1 3.6%
CC(=O)NC(c1cccc(F)c1)c1nc(-c2cccc(F)c2)cs1 (configuration not stated) -16.3%
CCC(c1nnnn1Cc1ccco1)N(CCc1ccccc1)Cc1cc2cccc(C)c2[nH]c1=O (configuration not stated) -4.44%
COC1=NC2=NCCN2C(OC)=N1 0.792%
CCCc1nc2oc3c(=O)[nH]cnc3c2c2c1COC(C)(C)C2 17.7%
COc1ccc(/C=C/C(=O)OCC(=O)Nc2cccc(Oc3ccccc3)c2)c(OC)c1 -2.25%
N#Cc1c(N)nc2c3c(sc(=N)c2c1N)NC(=O)CC3c1ccccc1Cl (configuration not stated) 36.3%
CC(C)c1ccc(/C=C/C(=O)NCCCN2CCOCC2)cc1 -1.14%
Cc1ccc2nc(N(CCN(C)C)C(=O)C3=COCCO3)sc2c1 -6.05%
COC(=O)c1ccc2c(c1)S(=O)(=O)NC2C (configuration not stated) 5.94%
O=C(CSc1cccc[n+]1[O-])c1ccc(-c2ccccc2)cc1 31.4%
CCOc1cc(-c2cc(-c3ccc(OC)cc3)nc(N)c2C#N)ccc1O -3.59%
CC1=C(C(=O)N2CCOCC2)CC(CC(=O)NCC2CCCCC2)C(=O)N1Cc1ccc(F)cc1 (configuration not stated) 3.54%
Cc1ccc(S(=O)(=O)NNC(=O)/C=C/c2cccc(F)c2)cc1 -11.4%
CSCCC(NS(=O)(=O)c1ccc(C)cc1)C(=O)NCCc1c[nH]c2ccccc12 (configuration not stated) -1.87%
Cc1cccc(-c2noc(-c3ccc(F)cc3)n2)c1 19.9%
CC1C=CCC2C(=O)N(c3cccc(C(=O)N4CCCCCC4)c3)C(=O)C12 (configuration not stated) 23.7%
CCN1CCCC1Cn1cnc2c([nH]c3cc(OC)ccc32)c1=O (configuration not stated) -21.8%
CCc1ccccc1OCC(=O)Nc1nnc(C2CC2)s1 -16.9%
CC1CCN(S(=O)(=O)c2ccc3c(c2)n(C)c(=O)n3C)CC1 -8.4%

Activity change, active:
CC(C)Nc1nc(NCCOc2ccccc2Cl)c2sccc2n1 -90.6%
Cc1nn(-c2ccccc2)c(Cl)c1/C=N/NC(=O)c1nn(C)cc1[N+](=O)[O-] -65.7%
COc1ccccc1C(=O)N(C1=NC(C)CS1)c1ccc(Cl)cc1 (configuration not stated) -80.7%
COc1ccc(C(=O)NC2CCCc3c2cnn3-c2cccc(C)c2C)c(OC)n1 (configuration not stated) -78.6%
CSCCC(NC(=O)COc1ccccc1)C(=O)N1CCN(c2cccc(C(F)(F)F)c2)CC1 (configuration not stated) -61.8%
C/C(=N\NC(=O)Cc1ccc(Cl)cc1)c1ccccn1 -103%
CCOC(=O)CNc1nc(Cl)nc(Nc2ccccc2)n1 -67.7%
C#Cc1cc(N2CCN(C(=O)c3ccoc3)CC2)n2nc(-c3cccc(Cl)c3)cc2n1 -109%
CN(CC(=O)NC1CCN(Cc2ccccc2)CC1)S(=O)(=O)c1ccc(Cl)s1 -53.7%
CC(=O)Nc1cccc(-c2csc(Nc3cccc(C)n3)n2)c1 -56.6%
C=CCC[C@@H](Cc1ccc(F)cc1)C(=O)O[C@H](CNC(=O)[C@H](CC=C)CC(=O)N(CCO)Cc1ccccc1)c1ccccc1 -58.8%
CC1CCN(C(=O)c2ccc(S(=O)(=O)Cc3cc(F)ccc3F)c([N+](=O)[O-])c2)CC1 -96.6%
Cc1nc(-c2ccccc2)sc1C(=O)/C=C/c1ccccc1 -84.3%
C#CCN(C[C@@H]1[C@@H](OC(=O)NC2CC2)[C@@H](OC(=O)NC2CC2)Cn2c(=O)ccc(=O)n21)S(=O)(=O)c1ccc(C)cc1 -84.6%
COc1ccc(C2Nc3ccccc3C(=O)N2Cc2ccccc2)cc1Cn1nnc2ccccc21 (configuration not stated) -62.4%
O=C(COC(=O)Cn1cnc2ccccc2c1=O)NCC12CC3CC(CC(C3)C1)C2 -52.9%
CCn1c(/C=C/Nc2ccccc2)[n+](CC)c2ccc(C(=O)OCC(F)(F)F)cc21 -98.2%
CCc1cc2c(N3CCN(c4nnc(CC)s4)CC3)ncnc2s1 -71.6%
COC(=O)N/N=C/c1cn(CCCOc2ccc(C)cc2)c2ccccc12 -91%
